Reference: PubChem BioAssay (NCATS)
Records with an inconclusive call do not appear. Where a call stands in place of a potency, no number is given. Values without a mark were called inactive. Active and inactive are the calls of the source. The call rests on the fitted dose curve; in most records, active means well fitted cell-killing curve with a large enough effect; inconclusive means small, poorly fitted or top-dose-only effect, or effect the other way; inactive means flat fitted curve, though single readings scatter.
Potency means the concentration at half of the fitted maximal effect.

Each compound was assayed on CAOV3 (assay: Primary qHTS to identify gynecologic anti-cancer compounds using libraries of approved drugs and bioactive compounds (AID 1345084; further: nearly all actives have a fitted effect of over 55% in size)). Settings: Gynecologic cancer cell panel viability, ATPlite luminescence, 48 h; series mostly up to 57.5 µM.
Excerpt: National Center for Advancing Translational Sciences [NCATS] Assay Overview: Chemotherapeutic drug responses vary from cancer to cancer and from patient to patient. These variations could be caused by a number of factors including patient genomic background, tumor mutations, tumor heterogeneity, and aspects of drug treatment. Chemotherapeutic drug resistance is also a common issue and can lead to ineffective treatment and patient death. Here we have profiled the cell killing effects of thousands of compounds to characterize the responses in three gynecological cancers, identify cancer-selective compounds, and understand the diversity of responses to these compounds from pan-cancer suppressors to single cell line selective compounds. In this assay, we screened a 7,914 compound drug library that included approved drug and bioactive compounds in six ovarian, three cervical, and […] placental cancer cell lines using the ATPlite assay for cell viability. […] The cervical cancer cell lines included HeLa, Ca Ski, and C-33 A. The placental cancer cell lines included JEG-3. HEK 293T cells were used as the control cell line to determine the selectivity index. ATPlite is a luminescence based assay reliant on the conversion of a luciferase substrate to light in the presence of ATP. As a cytotoxic compound will suppress growth and decrease the number of cells, the concentration of ATP will decrease, and less light signal will be detected in the well.
Assay Protocol Summary: 1,000 cells in 4 uL of media were dispensed into white, solid bottom 1536-well plates using a Multidrop Combi (Thermo Scientific). The Assay plates were incubated for 16 hours at 37 C with 5% CO2 in assay plates, followed by the addition of 23 nL of DMSO or drug dissolved in DMSO. Each compound was assayed in five concentrations (0.092, 0.46, 2.3, 11.5, and 57.5 uM), using the automated Wako 1536 Pin Tool workstation and incubated at 37 C with 5% CO2 48 hours. 4 uL of ATPlite, the ATP monitoring reagent, was then added to the each well of the assay plates using the Multidrop Combi reagent dispenser followed by incubation for 15 minutes at room temperature. The resulting luminescence was measured using the ViewLux plate reader.
In the case of `C/C=C(\C)C(=O)OC1C(C)OC(OC2C(C)OC(OC3CCC4(C)C(=CCC5C4CCC4(C)C(C(C)OC6OC(COC7OC(CO)C(O)C(O)C7O)C(O)C(O)C6O)CCC54O)C3)CC2OC)C(O)C1OC` (stereo not given), the activity change, negative = cytotoxicity is reported as 12.8% [at 11.6 µM]. For `COC(=O)C1(C)CCC(=O)C2(C)c3c(O)cc(C(C)C)cc3C(O)C(OC(C)=O)C12` (stereo not given), the Potency was “inactive”. `Clc1ccc(N2C[C@H]3CC[C@@H](C2)N3)nn1` was tested, and the Potency was “inactive”. `CN1[C@@H]2CC[C@H]1CC(OC(=O)C1C=Nc3ccccc31)C2` (stereo not given in full) was tested, and the Potency was “inactive”. For `COc1cc(C)[nH]c(=O)c1CNC(=O)c1c(C)n([C@H](C)C2CCOCC2)c2ccccc12`, the Potency was “inactive”. In the case of `CCC1NC(=O)C2C(Cl)C(Cl)CN2C(=O)C(C(C)O)NC(=O)CC(c2ccccc2)NC(=O)C(CO)NC1=O` (stereo not given), the Potency is reported as “inactive”. With `C[C@]12CC[C@@H](O)C[C@H]1CC[C@@H]1[C@@H]2CC[C@]2(C)C(=O)CC[C@@H]12` the Potency was “inactive”. `C=C[C@H]1CN2CC[C@H]1C[C@@H]2[C@@H](O)c1ccnc2ccccc12` was tested, and the Potency was “inactive”. In the case of `Cc1c(Cl)cccc1S(=O)(=O)Nc1nc(CC(=O)N2CCN(C)CC2)cs1`, the Potency is reported as “inactive”. For `CCCCCOc1cc2c(cc1-c1cc(/C=C/C(=O)O)ccc1O)C(C)(C)CCC2(C)C`, the Potency was “inactive”. For `CC(CCc1ccc(O)cc1)O[C@@H]1O[C@H](CO[C@H]2OC[C@](O)(CO)[C@H]2O)[C@@H](O)[C@H](O)[C@H]1O` (stereo not given in full), the Potency was “inactive”. For `CC(=O)OC12C(O)C(C)C3(O)C4C=C(C)C(=O)C4CC(CO)=CC3C1C2(C)C` (stereo not given), the Potency was “inactive”. `CC(=O)OC1CC(O)C2(C)C(CC(OC(C)=O)C3(C)C2CCC2(C)C(c4ccoc4)C(=O)C4OC423)C1(C)C` (stereo not given) was tested, and the Potency was “inactive”. For `CCOc1ccccc1-n1c(C(C)N2CCN(C(=O)COc3ccc(Cl)cc3)CC2)nc2ccccc2c1=O` (stereo not given), the Potency was “inactive”. In the case of `COC1CC(O[C@H]2CC[C@]3(C=O)C4CC[C@]5(C)[C@@H](C6=CC(=O)OC6)CC[C@]5(O)[C@@H]4CC[C@]3(O)C2)OC(C)C1O[C@@H]1O[C@H](CO)[C@@H](O)[C@H](O)[C@H]1O` (stereo not given in full), the Potency is reported as 501 nM (active). In the case of `N#C[C@@H](O[C@@H]1O[C@H](CO[C@@H]2O[C@H](CO)[C@@H](O)[C@H](O)[C@H]2O)[C@@H](O)[C@H](O)[C@H]1O)c1ccccc1`, the Potency is reported as “inactive”. For `COC1CC(OC2CCC3(C=O)C(CCC4C3CCC3(C)C(C5=CC(=O)OC5)CCC43O)C2)OC(C)C1OC1OC(CO)C(O)C(O)C1O` (stereo not given), the Potency was 631 nM (active). With `C=C[C@H]1[C@H](O[C@@H]2O[C@H](CO)[C@@H](O)[C@H](O)[C@H]2O)OC=C2C(=O)OCC[C@H]21` the Potency was “inactive”. `CC[C@H]1CN2CC[C@H]1C[C@H]2[C@H](O)c1ccnc2ccc(OC)cc12` was tested, and the Potency was “inactive”. `C[C@H]1C(=O)O[C@H]2[C@H](O)[C@]34C5OC(=O)[C@]3(O[C@@H]3OC(=O)[C@H](O)C34[C@H](C(C)(C)C)[C@H]5O)C12O` (stereo not given in full) was tested, and the Potency was “inactive”. With `CN(C(=O)Cc1ccccc1)C(CN1CCCC1)c1ccccc1` (stereo not given) the Potency was “inactive”. `C[C@@](O)(COc1ccc(C#N)cc1)C(=O)Nc1ccc(C#N)c(C(F)(F)F)c1` was tested, and the Potency was “inactive”. For `CCN1C[C@]2(COC)[C@H](O)C[C@H](OC)[C@]34[C@@H]5C[C@]6(O)[C@H](OC(=O)c7ccccc7)[C@@H]5[C@@](O)([C@H]([C@H](OC)[C@H]23)[C@@H]14)[C@@H](O)[C@@H]6OC`, the Potency was “inactive”. In the case of `OC1(c2ccc(Cl)cc2)c2ccccc2C2=NCCN21` (stereo not given), the Potency is reported as “inactive”. In the case of `COC(=O)[C@@]12C(=O)C(C)C(=O)[C@]1(C)C(C)=C[C@H]1[C@]3(C=O)CC[C@H](OC(C)=O)C(C)(C)[C@H]3CC[C@@]12C` (stereo not given in full), the Potency is reported as “inactive”. With `C=C1[C@@H]2CC[C@@]3(C)[C@H](c4ccoc4)OC(=O)C[C@]13O[C@H]1CC(=O)C(C)(C)[C@H](C(OC(C)=O)C(=O)OC)[C@]12C` (stereo not given in full) the Potency was “inactive”. For `COC1=CC(=O)O[C@@H](CCc2ccccc2)C1`, the Potency was “inactive”. In the case of `C[C@@]1(C(=O)O)CC[C@]2(C)CC[C@]3(C)C4=CC(=O)c5cc(O)c(O)cc5[C@]4(C)CC[C@@]3(C)[C@@H]2C1`, the Potency is reported as “inactive”. For `Oc1ccc2c3c1O[C@H]1[C@H](N(CCCl)CCCl)CC[C@@]4(O)[C@@H](C2)N(CC2CC2)CC[C@]314`, the activity change, negative = cytotoxicity was 11.9% [at 11.6 µM]. In the case of `CN1C(=O)c2ccccc2NC(=O)C1Cc1ccccc1` (stereo not given), the Potency is reported as “inactive”. In the case of `C=C(CO)C(=O)O[C@H]1C/C(C)=C/CC/C(CO)=C/[C@H]2OC(=O)C(=C)[C@H]12`, the Potency is reported as “inactive”. Work on `C/C=C(\C)C(=O)OC1CC2C(CC=C3CC(OC4CC(OC)C(OC5CC(OC)C(OC6OC(C)C(OC7OC(CO)C(O)C(O)C7O)C(OC)C6O)C(C)O5)C(C)O4)CCC32C)C2(O)CCC(C(C)=O)C12C` (stereo not given) yielded an activity change, negative = cytotoxicity of 5.78% [at 11.6 µM]. In the case of `CN[C@H]1[C@H](O)[C@H](O[C@@H]2[C@@H](O)[C@H](O[C@H]3O[C@H]([C@H](C)O)[C@@H](O)[C@H](O)[C@H]3N)[C@@H](N)C[C@H]2N)OC[C@@]1(C)O`, the Potency is reported as “inactive”. With `COc1ccccc1CN[C@H]1C2CCN(CC2)[C@H]1C(c1ccccc1)c1ccccc1` the Potency was “inactive”. `CN1C(=O)N(c2ccc(C#N)c(C(F)(F)F)c2)C(=O)[C@]1(CO)c1ccccc1` was tested, and the Potency was “inactive”. In the case of `CC12CCC3C(CCC4(O)CC(O)CCC34C=O)C1(O)CCC2C1=CC(=O)OC1` (stereo not given), the Potency is reported as 2000 nM (active). With `COC1=CC(=O)O[C@@H](/C=C/c2ccccc2)C1` the Potency was “inactive”. `COC(=O)C12C(=O)C(C)(O)C(=O)C1(C)C(C)=CC1C34CCC(OC3=O)C(C)(CO)C4CCC12C` (stereo not given) was tested, and the Potency was “inactive”. `CCCSP(=O)(OCC)SCCC` was tested, and the Potency was “inactive”. For `CC(N)Cc1c[nH]c2ccccc12` (stereo not given), the Potency was “inactive”.
